Where “and” joins values, the source holds several entries; their conditions need not be identical. Identical values can stand only once. More than one record can exist for a structure, and the calls need not agree. Calls of active or inactive are those of the source. The calls were made as follows: active = hit-call score of the fitted dose curve at least 0.9, where 1 is the maximum; inactive = score below 0.9.

Chain of Transcription factor Sp1 (Homo sapiens) (P08047 whole entry, looked up): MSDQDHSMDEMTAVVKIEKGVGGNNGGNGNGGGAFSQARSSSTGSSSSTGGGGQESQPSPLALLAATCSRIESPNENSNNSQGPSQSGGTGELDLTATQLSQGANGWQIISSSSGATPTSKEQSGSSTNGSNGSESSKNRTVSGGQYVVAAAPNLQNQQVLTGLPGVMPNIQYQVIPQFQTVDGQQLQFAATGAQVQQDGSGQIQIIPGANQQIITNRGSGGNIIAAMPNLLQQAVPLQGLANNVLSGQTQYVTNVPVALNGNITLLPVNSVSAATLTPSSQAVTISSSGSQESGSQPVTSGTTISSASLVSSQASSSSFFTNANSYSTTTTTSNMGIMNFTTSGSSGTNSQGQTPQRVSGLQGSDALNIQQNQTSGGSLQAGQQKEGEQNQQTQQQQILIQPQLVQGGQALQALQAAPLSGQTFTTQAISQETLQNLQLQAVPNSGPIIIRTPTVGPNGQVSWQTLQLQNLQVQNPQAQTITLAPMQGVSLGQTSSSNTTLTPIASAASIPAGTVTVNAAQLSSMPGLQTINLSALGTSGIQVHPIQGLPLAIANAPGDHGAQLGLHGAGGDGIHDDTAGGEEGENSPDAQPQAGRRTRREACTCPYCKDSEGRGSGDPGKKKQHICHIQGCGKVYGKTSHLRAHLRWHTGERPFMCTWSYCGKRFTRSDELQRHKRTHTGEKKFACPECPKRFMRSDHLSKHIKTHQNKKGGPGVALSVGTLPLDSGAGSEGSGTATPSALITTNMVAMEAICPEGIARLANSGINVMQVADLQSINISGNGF

This test concerns the target Transcription factor Sp1 (Homo sapiens) (UniProt P08047). As to the kind of experiment: ATG_Sp1_CIS: Attagene CIS-FACTORIAL HepG2 Assay for human Specificity Protein 1 (Sp1) (AID 2282961). Particulars: HepG2 Sp1 cis-reporter transcription, actives raise or lower the signal. As for the experimental part: ATG_CIS is a cell-based, multiplexed-readout assay that uses HepG2, a human liver cell line, with measurements taken at 24 hours after chemical dosing in a 24-well plate.ATG_Sp1_CIS is one of 52 assay component(s) measured or calculated from the ATG_CIS assay. It is designed to make measurements of mRNA induction, a form of inducible reporter, as detected with fluorescence intensity signals by Reverse transcription polymerase chain reaction (RT-PCR) and Capillary electrophoresis technology.Data from the assay component ATG_Sp1_CIS was analyzed into 1 assay endpoint. This assay endpoint, ATG_Sp1_CIS, was analyzed with bidirectional fitting relative to DMSO as the negative control and baseline of activity. Using a type of inducible reporter, measures of mRNA for gain or loss-of-signal activity can be used to understand the reporter gene at the transcription factor-level as they relate to the gene SP1. Furthermore, this assay endpoint can be referred to as a primary readout, because this assay has produced multiple assay endpoints where this one serves a reporter gene function. To generalize the intended target to other relatable targets, this assay endpoint is annotated to the dna binding intended target family, where the subfamily is zinc finger.
Human liver HepG2 cells are transiently transfected with multiple reporter transcription units (MRTUs) in 6-well plates using FuGene 6 reagent (Roche; 3 ml FuGene/1 mg DNA). The MRTU constructs are regulated by a cis-regulating element (promoter). […] A major difference between the CIS and TRANS system is that in CIS activities of endogenous TFs are measured, whereas the TRANS assay evaluates changes in activities of exogenous, chimeric NR-Gal4 proteins. […] At the end of 24 hour incubation, total RNA was isolated using TriZol reagent (Invitrogen). The isolated RNA is then reverse-transcribed using oligo(dT) primer and Mo-MLV reverse transcriptase (Invitrogen) with DNAse I (Ambion) treatment for 30 min. The one-tenth of the produced cDNA was amplified by PCR using Taq DNA polymerase (Invitrogen) and two reporter sequence-specific primers. The PCR products were fluorescently labeled by primer extension with 6-arboxyfluorescein (6-FAM) 5'-labeled reporter sequence-specific primer (2 min at 95 C, 20 s at 68 C and 10 min at 72 C) and these products were digested with 5U of HpaI (New England Biolabs) for 2h at 37 C. The fragments were purified using Qiaquick PCR columns (Qiagen), analyzed on an ABI 3130xL genetic analyzer (Applied Biosystems) with peak positions identified by using a set of X-rhodamine (ROX)-labeled MapMarker1000 molecular weight standards (BioVentures). The raw capillary electrophoresis data was processed using Attagraph software (Attagene).
As to `CCCCC(CC)COC(=O)CCCCC(=O)OCC(CC)CCCC` (stereo not given), the call was inactive. On the same count and under the same terms, the same measure for `O=C(OCCOCCOC(=O)c1ccccc1)c1ccccc1`: “inactive”; for `Nc1cccc2c(N)cccc12`: “inactive”. The same measure, in the same setting: the same measure for `CCCCOCCO`: “inactive”; for `CCc1ccc(CCOc2ccc(CC3SC(=O)NC3=O)cc2)nc1` (stereo not given): “inactive”.

In the case of `CC(O)CO` (stereo not given), the compound was called inactive. Consider `CCCOC(=O)c1ccc(O)cc1`, for which the outcome was inactive. In the case of `CC(O)C(=O)O` (stereo not given), the compound was called inactive.

For `Cc1ccc(S(=O)(=O)O)c(C)c1`, the call was inactive.

`CCCCCCCCCCCCN1CCCC1=O`: the call was inactive. Take `Cc1cc(C)c(O)c(C)c1`: the outcome was inactive. Consider `C[C@@H]1C[C@H]2[C@@H]3CCC4=CC(=O)C=C[C@]4(C)[C@@]3(F)[C@@H](O)C[C@]2(C)[C@@]1(O)C(=O)COP(=O)(O)O`, for which the result was inactive.

For the compound `CCc1nn(C2CCCCC2)c2cc(C3(C#N)CCC(C(=O)O)CC3)ccc12` (stereo not given), the outcome was inactive. Regarding `Oc1cccc(O)c1`, the compound was called inactive. As for `O=C(O)c1ccccc1C(c1ccc(O)cc1)c1ccc(O)cc1`, the result was inactive. On the same count and under the same terms, with `CC(C)(C)CC(C)(C)c1ccc(O)c(-n2nc3ccccc3n2)c1` the entry was “inactive”; with `OC1CCC(C2CCCCC2)CC1` (stereo not given), “inactive”. On the same count and under the same terms, with `c1ccc2c(c1)ccc1ccccc12` the entry was “inactive”. The same measure, in the same setting: with `COCC(C)OCC(C)O` (stereo not given) the entry was “inactive”. Consider `CC1=C(/C=C/C(C)=C/C=C/C(C)=C/C(=O)O)C(C)(C)CCC1`, for which the compound was classed as inactive and the AC50 – broadly, the concentration at which the activity in the assay is half-maximal – is 11.9 µM (active).

With `CCC(=C(c1ccc(O)cc1)c1ccc(OCCN(C)C)cc1)c1ccccc1`, the AC50 is 13.4 µM (active) and the call was inactive. Take `CCCCCCCCCCCCCCCS(=O)(=O)Oc1ccccc1`: the call was inactive. In the case of `Cc1oc(-c2ccccc2)nc1CCOc1ccc(C[C@H](Nc2ccccc2C(=O)c2ccccc2)C(=O)O)cc1`, the outcome was inactive. With `OCCC(F)(F)C(F)(F)C(F)(F)C(F)(F)C(F)(F)C(F)(F)C(F)(F)C(F)(F)F`, the AC50 is 48.4 µM (active) and 150 µM (active). Same read-out and setting: with `CCN(CC)CCNc1ccc(CNC=O)c2sc3ccc(OC)cc3c(=O)c12` the figure was 0.98 µM (active). Consider `OC1CCCCC1`, for which the compound was called inactive. Same read-out and setting: the same measure for `O=C1OC2(c3ccccc31)c1cc(Br)c(O)c(Br)c1Oc1c2cc(Br)c(O)c1Br`: “inactive”. The same measure, in the same setting: with `NC(=O)N(O)[C@@H]1C=C[C@H](Oc2cccc(Oc3ccc(F)cc3)c2)C1` the entry was “inactive”. The same measure, in the same setting: the same measure for `O=[N+]([O-])c1ccc(O)cc1`: “inactive”. Consider `ClC1=C(Cl)C(Cl)(Cl)C(Cl)=C1Cl`, for which the AC50 was 15.7 µM (active) and 7.29 µM (active).

Regarding `CCCCCCCCC(=O)O`, the call was inactive.

As to `CC(=O)NC1(c2cccc(F)c2)CCN(CC[C@@]2(c3ccc(Cl)c(Cl)c3)CN(c3ccccc3)C(=O)CO2)CC1`, the concentration at half-maximal activity (AC50) was 44.4 µM (active).

As for `c1ccc2cc3c(ccc4ccccc43)cc2c1`, the compound was called inactive.

As to `CCCCC[C@H](O)CC(=O)CCc1ccc(O)c(OC)c1`, the AC50 is 166 µM (active). `CC[C@H](C)[C@@H](C(=O)O)n1sc2ccccc2c1=O`: the outcome was inactive. Turning to `CC(C)(C)c1ccc(O)c(C(C)(C)C)c1`, the result was inactive.

For the compound `CC[C@H](c1ccc(O)cc1)[C@@H](CC)c1ccc(O)cc1`, the outcome was inactive. As for `CCCCCCCC(=O)O`, the call was inactive.

The record behind these values is PubChem BioAssay (EPA / NIEHS).
